# The whole screen tested about 5,500 compounds, of which about 2,000 (36%) were called active. Inconclusive results (about 18%) are left out. Some of the results follow. Unmarked numbers belong to inactive results. No stated cut-off is given here; in the data, active means normalized growth mostly below about 0.91 (no sharp cut-off); inconclusive means no clear call, values can overlap the other calls; inactive means mostly above about 0.92.
# Assay: chemical genetic growth profiling, strain panel (AID 1159580);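 further: tested at 20 µM; growth read once vehicle control cultures reached saturation at 30 °C; 1 = growth at the plate median or of vehicle wells; lower values mean less growth of the strain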
# Conditions: S. cerevisiae deletion strains, growth OD
compound,measurement,setting,value
CC(C)c1ccc(NCC(O)CSc2ccccc2)cc1 (stereo unspecified),normalized growth,"locus YAR019C, strain CDC15, active compounds read low",0.956
same,normalized growth,"locus YBL105C, strain PKC1, active compounds read low",0.957
same,normalized growth,"locus YBR135W, strain CKS1, active compounds read low",0.952
same,normalized growth,"locus YBR136W, strain MEC1, active compounds read low",0.952
same,normalized growth,"locus YBR160W, strain CDC28, active compounds read low",0.966
same,normalized growth,"locus YDL017W, strain CDC7, active compounds read low",0.969
same,normalized growth,"locus YDL028C, strain MPS1, active compounds read low",0.955
same,normalized growth,"locus YDL101C, strain DUN1, active compounds read low",0.951
same,normalized growth,"locus YDL108W, strain KIN28, active compounds read low",0.943
same,normalized growth,"locus YDL132W, strain cdc53, active compounds read low",0.948
same,normalized growth,"locus YDL214C, strain PRR2, active compounds read low",0.808
same,normalized growth,"locus YDR052C, strain DBF4, active compounds read low",0.974
same,normalized growth,"locus YDR054C, strain cdc34, active compounds read low",0.947
same,normalized growth,"locus YDR226W, strain ADK1, active compounds read low",0.983
same,normalized growth,"locus YDR477W, strain SNF1, active compounds read low",0.805
same,normalized growth,"locus YER123W, strain YCK3, active compounds read low",0.755
same,normalized growth,"locus YER133W, strain GLC7, active compounds read low",0.796
same,normalized growth,"locus YFL009W, strain cdc4, active compounds read low",0.952
same,normalized growth,"locus YFL029C, strain CAK1, active compounds read low",0.952
same,normalized growth,"locus YFR003C, strain YPI1, active compounds read low",0.959
same,normalized growth,"locus YFR019W, strain FAB1, active compounds read low",0.928
same,normalized growth,"locus YFR028C, strain CDC14, active compounds read low",0.957
same,normalized growth,"locus YGR040W, strain KSS1, active compounds read low",0.801
same,normalized growth,"locus YGR052W, strain FMP48, active compounds read low",0.717
same,normalized growth,"locus YGR092W, strain DBF2, active compounds read low",0.696
same,normalized growth,"locus YHR030C, strain SLT2, active compounds read low",0.655 (active)
same,normalized growth,"locus YHR079C, strain IRE1, active compounds read low",0.7
same,normalized growth,"locus YHR082C, strain KSP1, active compounds read low",0.733
same,normalized growth,"locus YHR205W, strain SCH9, active compounds read low",0.756
same,normalized growth,"locus YIL147C, strain SLN1, active compounds read low",0.952
same,normalized growth,"locus YJL095W, strain BCK1, active compounds read low",0.708
same,normalized growth,"locus YJL128C, strain PBS2, active compounds read low",0.968
same,normalized growth,"locus YJL157C, strain FAR1, active compounds read low",0.845
same,normalized growth,"locus YJR016C, strain ILV3, active compounds read low",0.962
same,normalized growth,"locus YJR066W, strain TOR1 (second series), active compounds read low",0.819
same,normalized growth,"locus YJR066W, strain TOR1, active compounds read low",0.786
same,normalized growth,"locus YKL048C, strain ELM1, active compounds read low",0.731 (active)
same,normalized growth,"locus YKL067W, strain YNK1, active compounds read low",0.834
same,normalized growth,"locus YKL101W, strain HSL1, active compounds read low",0.746
same,normalized growth,"locus YKL193C, strain SDS22, active compounds read low",0.944
same,normalized growth,"locus YKL203C, strain TOR2, active compounds read low",0.814
same,normalized growth,"locus YLR113W, strain HOG1, active compounds read low",0.405 (active)
same,normalized growth,"locus YLR133W, strain CKI1, active compounds read low",0.843
same,normalized growth,"locus YLR403W, strain SFP1, active compounds read low",0.842
same,normalized growth,"locus YML070W, strain DAK1, active compounds read low",0.766
same,normalized growth,"locus YMR001C, strain CDC5, active compounds read low",0.956
same,normalized growth,"locus YMR205C, strain PFK2 (second series), active compounds read low",0.815
same,normalized growth,"locus YMR277W, strain FCP1, active compounds read low",0.953
same,normalized growth,"locus YNL006W, strain LST8, active compounds read low",0.962
same,normalized growth,"locus YNL020C, strain ARK1, active compounds read low",0.812
same,normalized growth,"locus YNL161W, strain CBK1, active compounds read low",0.963
same,normalized growth,"locus YNL183C, strain NPR1, active compounds read low",0.64
same,normalized growth,"locus YNL207W, strain RIO2, active compounds read low",0.951
same,normalized growth,"locus YNL222W, strain SSU72, active compounds read low",0.953
same,normalized growth,"locus YNL307C, strain MCK1 (second series), active compounds read low",0.802
same,normalized growth,"locus YOL078W, strain AVO1, active compounds read low",0.958
same,normalized growth,"locus YOL136C, strain PFK27, active compounds read low",0.781
same,normalized growth,"locus YOR061W, strain CKA2, active compounds read low",0.856
same,normalized growth,"locus YOR119C, strain RIO1, active compounds read low",0.761
same,normalized growth,"locus YOR231W, strain MKK1, active compounds read low",0.634
same,normalized growth,"locus YOR329C, strain SCD5, active compounds read low",0.964
same,normalized growth,"locus YPL031C, strain PHO85, active compounds read low",0.74
same,normalized growth,"locus YPL153C, strain RAD53, active compounds read low",0.741
same,normalized growth,"locus YPL204W, strain HRR25, active compounds read low",0.696
same,normalized growth,"locus YPL209C, strain IPL1, active compounds read low",0.964
same,normalized growth,"locus YPL256C, strain CLN2, active compounds read low",0.621 (active)
same,normalized growth,"locus YPR025C, strain CCL1, active compounds read low",0.957
same,normalized growth,"locus YPR106W, strain ISR1, active compounds read low",0.94
same,normalized growth,"locus YPR111W, strain DBF20, active compounds read low",0.936
same,normalized growth,"strain NNK1, active compounds read low",0.913
same,normalized growth,"strain TSCII, active compounds read low",0.954
